AMA1 RON2 block – qHTS for Inhibitors of AMA1-RON; Towards Development of Antimalarial Drug Lead: Primary Screen; Plasmodium falciparum AMA1 (3D7) - RON2 peptide interaction; AlphaScreen AMA1-biotinylated RON2 peptide binding; Potency, µM (top dose mostly 58.2 µM), for the others: at the highest dose activity change, negative = inhibition, most hits filed as inhibitors; 360,000 tested, 0.2% active; AID 720542, 2013;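 further: 0% = vehicle wells and -100% = peptide control; nearly all actives have a fitted effect of over 45% in size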
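AMA1 (3D7) with his tag at 25 nM final met compounds first, then biotinylated RON2 peptide at 25 nM; detection used donor plus acceptor beads, 10 µg/mL apiece, read by AlphaScreen after 30 min at room temperature.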
HCV inh – qHTS Assay for Inhibitors of Hepatitis C Virus (HCV); Huh7.5.1 HCVcc-Cre infection, luciferase reporter, 44 h; Potency, µM (top dose mostly 41.8 µM), inactives show top-dose activity change, negative = inhibition, actives largely listed as inhibitors; 340,000 tested, 3.4% active; AID 651820, 2012
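Luciferase read-out (15 sec integration) after a 15 min room-temperature substrate step quantifies HCVcc-Cre infection. Cells, 1,000 per well, had compound added 4 h post-plating, then virus at ~0.5 moi, and were cultured 44 h.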
Pf growth 48h – Primary qHTS for delayed death inhibitors of the malarial parasite plastid, 48 hour incubation. Potency, µM (highest dose often 28.7 µM), without a hit: at the top dose activity change, negative = inhibition, actives largely listed as inhibitors. 310,000 tested, 5.9% active. P. falciparum luciferase growth in erythrocytes, 48 h
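Luciferase-expressing P. falciparum in infected erythrocytes (2% hematocrit, 0.1% parasitemia final) in RPMI 1640/0.5% Albumax were exposed to compound for 48 hours at 37 C, 5% CO2; growth read as luminescence.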
Pf growth 96h – Primary qHTS for delayed death inhibitors of the malarial parasite plastid, 96 hour incubation. P. falciparum luciferase reporter growth, 96 h. Potency, µM (top dose mostly 28.7 µM), for the others: top-dose activity change, negative = inhibition, most hits filed as inhibitors. 320,000 tested, 6.9% active. AID 504834, 2011
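Delayed-death screen, second-generation endpoint: infected erythrocytes, 2% hematocrit, 0.05% parasitemia final; 96 hours at 37 C, 5% CO2; luciferase detection reagent; luminescence decrease equals reduced growth.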
AmpC detergent – qHTS Inhibitors of AmpC Beta-Lactamase (assay with detergent); P00811; AmpC hydrolysis of nitrocefin, absorbance 480 nm, 0.01% Triton; Potency, µM (top dose mostly 114 µM), for inactives: at the top dose activity change, negative = inhibition, actives largely listed as inhibitors; 370,000 tested, 0.041% active; AID 485294, 2010;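 further: 0% = no-compound wells and -100% = no-enzyme wells; nearly all actives have a fitted effect of over 25% in size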
Target sequence (P00811 whole entry, looked up): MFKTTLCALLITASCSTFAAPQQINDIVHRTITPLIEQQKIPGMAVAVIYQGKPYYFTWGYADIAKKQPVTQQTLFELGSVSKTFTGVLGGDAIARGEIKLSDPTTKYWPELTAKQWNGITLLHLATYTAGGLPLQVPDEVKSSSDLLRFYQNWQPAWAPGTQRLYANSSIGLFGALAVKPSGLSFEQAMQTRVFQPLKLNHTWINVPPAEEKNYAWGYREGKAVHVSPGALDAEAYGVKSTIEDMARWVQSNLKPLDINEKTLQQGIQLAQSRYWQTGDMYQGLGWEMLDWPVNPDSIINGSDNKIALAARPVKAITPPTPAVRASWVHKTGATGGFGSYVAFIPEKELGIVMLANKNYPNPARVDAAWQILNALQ
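20 mM phosphate pH 7.0 + 0.01% (detergent screen) or 0.0001% Triton X-100; 5.3 nM AmpC reagent; cpd preinc 15 min RT; nitrocefin (800 uM stock) to start; A480 q20 s × 4 min; Activity was normalised to no-enzyme and no-compound control wells.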
AmpC inh no detg – qHTS Inhibitors of AmpC Beta-Lactamase (assay without detergent). AmpC nitrocefin hydrolysis, absorbance 480 nm, 0.0001% Triton. Potency, µM (highest dose often 57.1 µM), inactives show at the highest dose activity change, negative = inhibition, most hits filed as inhibitors. 330,000 tested, 0.52% active;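 further: plate controls were no compound for no effect and no enzyme for full effect; nearly all actives have a fitted effect of over 20% in size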
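20 mM phosphate pH 7.0 + 0.01% (detergent screen) or 0.0001% Triton X-100; 5.3 nM AmpC reagent; cpd preinc 15 min RT; nitrocefin (800 uM stock) to start; A480 q20 s × 4 min; Activity was normalised to no-enzyme and no-compound control wells.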
* = called active by the depositor; ! = not confirmed by another sample. The list is not random: actives were taken first. Their share in the collection is about 11%. The call rests on the fitted dose curve; in most records, active means well fitted curve in the direction sought with a large enough effect; inconclusive means small, poorly fitted or top-dose-only effect, or another doubt; inactive means no such curve, though single readings can be large; an effect the other way counts as inactive or inconclusive. Unless noted, on the % scale 0 is the no-effect control and ±100 the full control effect; potency means the concentration at half of the fitted maximal effect.

Results for CCN(CC)CCCN=C1N[C@@H](c2ccccc2)C(C(=O)OC)=C(C)N1CC ?
AMA1 RON2 block: 1%; HCV inh: -9%; Pf growth 48h: inconclusive; Pf growth 96h: 1.7µM*!; AmpC detergent: -16%; AmpC inh no detg: -13%

Results for CSc1ccc(CCNC(=O)CN2C(=O)COc3ccc(S(=O)(=O)N4CCCC4)cc32)cc1 ?
AmpC detergent: -12%

How did COC(=O)c1ccc(NC(=O)CC2C(=O)N(c3ccccc3)C(=O)N2Cc2ccc(F)cc2)cc1 (configuration not stated) do in these assays?
AmpC detergent: -2%

What do the screens show for `COc1ccc2[nH]c(=O)c(CN(Cc3cccs3)S(=O)(=O)c3c(C)ccc4nsnc34)cc2c1`?
AMA1 RON2 block: 10%; HCV inh: 11µM*; AmpC detergent: -2%; AmpC inh no detg: -16%

What do the screens show for `O=C(Cn1ncc2c(=O)oc3ccccc3c21)NC1CC1`?
AMA1 RON2 block: 0%; HCV inh: 16%; Pf growth 48h: 10%; Pf growth 96h: inconclusive; AmpC detergent: -6%; AmpC inh no detg: -19%

What do the screens show for `CCOC(=O)N1CCN(CCC(=O)Nc2ccc(F)c(F)c2)CC1`?
AMA1 RON2 block: 11%; HCV inh: 10%; Pf growth 48h: inconclusive; Pf growth 96h: 15µM*; AmpC detergent: inconclusive; AmpC inh no detg: -2%

What do the screens show for `CN1CCN(NC(=O)CN(C)S(=O)(=O)c2cc(Cl)ccc2Cl)CC1`?
AMA1 RON2 block: 5%; HCV inh: 9%; Pf growth 48h: -11%; Pf growth 96h: 12µM*; AmpC detergent: -4%; AmpC inh no detg: -6%

How did COc1ccc(Oc2cc(C)c3cccc(C)c3n2)cc1 do in these assays?
AMA1 RON2 block: 40%; HCV inh: inconclusive; Pf growth 96h: inconclusive; AmpC detergent: inconclusive; AmpC inh no detg: -5%

Results for COc1cccc(CNC(=O)CN2C(=O)CSc3c2c(C)nn3-c2ccccc2)c1 ?
AmpC detergent: 0%

Results for CCOC(=O)[C@@H]1[C@H]2COc3ccccc3[C@H]2N2C(=O)N(c3ccc(Cl)cc3)C(=O)[C@]12C ?
AMA1 RON2 block: -2%; HCV inh: -22%; Pf growth 48h: 13µM*; Pf growth 96h: 8.3µM*; AmpC detergent: -14%; AmpC inh no detg: 41%

How did COc1cc(OC)cc(-c2c(-c3cccs3)c3cc(-c4ccc(OC)c(F)c4)ccc3n2C)c1 do in these assays?
AMA1 RON2 block: -11%; HCV inh: inconclusive; Pf growth 48h: inconclusive; Pf growth 96h: inconclusive; AmpC detergent: 4%; AmpC inh no detg: -26%

Results for CSCCCNC(=S)N1CCN(c2ccc(C(C)=O)cc2)CC1 ?
AMA1 RON2 block: -1%; HCV inh: 10%; Pf growth 48h: inconclusive; Pf growth 96h: 12µM*; AmpC detergent: 0%; AmpC inh no detg: -16%

Results for COC(=O)c1ccc(C2NC(=S)N(c3ccccc3)C(C)=C2C(=O)Nc2ccccc2OC)cc1 (configuration not stated) ?
AMA1 RON2 block: 35%; HCV inh: inconclusive; Pf growth 48h: 13µM*; AmpC detergent: 3%; AmpC inh no detg: -35%
